Laboratory results reported in the supplement of paper PMC13380429.
Where a name gives a salt, the structure may show the parent alone.

Test system: Vero E6 infected with SARS-CoV-2
Experiment: inhibition of SARS-CoV-2 cytopathic effect; higher = more antiviral protection, active = above 15
Settings: 48 h

Measured: inhibition of SARS-CoV-2 cytopathic effect

O=C(Nc1ccccc1)c1cc([N+](=O)[O-])ccc1Cl
inactive: 1 nM 1.34% | 8.33 nM 2.14% | 100 nM 0.85% | 833.33 nM -0.67% | 10000 nM -0.39%

CCCCC(CC)CNC(=N)NC(=N)NCCCCCCNC(=N)NC(=N)NCC(CC)CCCC (stereo not given) [alexidine]
inactive: 1 nM -2.11% | 8.33 nM 4.36% | 100 nM 2.23% | 833.33 nM -6.06% | 10000 nM -18.2%

CCC(=O)OCC(=O)[C@@]1(OC(=O)CC)[C@H](C)C[C@H]2[C@H]3[C@H]([C@@H](O)C[C@@]21C)[C@@]1(C)C=CC(=O)C=C1C[C@H]3Cl [alclometasone-dipropionate]
inactive: 1 nM 3% | 8.33 nM 0.48% | 100 nM 1.16% | 833.33 nM 1.07% | 10000 nM -2.92%

CCNCc1cc(C(C)(C)C)c(O)c(C(C)(C)C)c1
inactive: 1 nM 1.75% | 8.33 nM -0.5% | 100 nM 1.78% | 833.33 nM 0.46% | 10000 nM 1.14%

CC(C)c1cc(C(C)C)c(CC(=O)NS(=O)(=O)Oc2c(C(C)C)cccc2C(C)C)c(C(C)C)c1 [avasimibe]
inactive: 1 nM -2.41% | 8.33 nM 1.3% | 100 nM -0.91% | 833.33 nM -2.68% | 10000 nM -1.52%

CCC[C@H](N[C@H]1CCc2cc(F)cc(F)c2C1)C(=O)Nc1cn(C(C)(C)CNCC(C)(C)C)cn1
inactive: 1 nM 2.54% | 8.33 nM -2.77% | 100 nM -1.3% | 833.33 nM -9.66% | 10000 nM -10.1%

O=[N+]([O-])c1cnc(Sc2nnc(O)n2-c2ccc3c(c2)OCCO3)s1
inactive: 1 nM 0.17% | 8.33 nM 0.75% | 100 nM 1.8% | 833.33 nM 0.05% | 10000 nM -17.7%

CN(C)CCCSC(=N)N [dimaprit]
inactive: 1 nM 0.47% | 8.33 nM 0.92% | 100 nM -0.82% | 833.33 nM -1.15% | 10000 nM 2.17%

CS(=O)(=O)CCNCc1ccc(-c2ccc3ncnc(Nc4ccc(OCc5cccc(F)c5)c(Cl)c4)c3c2)o1 [lapatinib]
inactive: 1 nM -1.4% | 8.33 nM 0.42% | 100 nM -3.11% | 833.33 nM -11.4% | 10000 nM -7.81%

COc1ccc(C(Cl)=C(c2ccc(OC)cc2)c2ccc(OC)cc2)cc1 [chlorotrianisene]
inactive: 1 nM -2.25% | 8.33 nM 0.16% | 100 nM -0.43% | 833.33 nM -2.65% | 10000 nM 5.78%

Cc1ccc(S(=O)(=O)Cc2nc(-c3ccc(C(=O)NCc4cccnc4)cc3)oc2C)cc1
inactive: 1 nM -2.69% | 8.33 nM -2.16% | 100 nM -15.4% | 833.33 nM -19.2% | 10000 nM -16.4%

COc1ccccc1Oc1c(NS(=O)(=O)c2ccc(C(C)(C)C)cc2)nc(-c2ncccn2)nc1OCCO [bosentan]
inactive: 1 nM -0.62% | 8.33 nM 1.39% | 100 nM 1.79% | 833.33 nM -3.3% | 10000 nM -1.84%

CC(C)n1c(=O)n(C(=O)N[C@H]2C[C@H]3CC[C@@H](C2)N3C)c2ccccc21
inactive: 1 nM 3% | 8.33 nM 1.63% | 100 nM -0.05% | 833.33 nM -0.36% | 10000 nM -2.53%

CN1CCN(C(=O)c2nc3ccc(Cl)cc3[nH]2)CC1
inactive: 1 nM -2% | 8.33 nM 1.3% | 100 nM 0.78% | 833.33 nM 1.23% | 10000 nM 1.76%

O=C(C[S+]([O-])Cc1ccco1)NC/C=C\COc1cc(CN2CCCCC2)ccn1 (stereo not given) [lafutidine]
inactive: 1 nM -0.4% | 8.33 nM 5.21% | 100 nM 1.21% | 833.33 nM 5.01% | 10000 nM 3.05%

O=c1[nH]ccc2cc(OC3CCNCC3)ccc12
inactive: 1 nM 1.91% | 8.33 nM 0.89% | 100 nM -0.08% | 833.33 nM -3.34% | 10000 nM -7.36%

CN(C(=O)CN1C(=O)COc2cc(Cl)c(Cl)cc21)[C@@H](CN1CCCC1)c1ccc(-c2cccc(C(N)=O)c2)cc1
inactive: 1 nM -0.51% | 8.33 nM 1.04% | 100 nM 3.9% | 833.33 nM 1.88% | 10000 nM 5.93%

CC/C(=C(\c1ccc(O)cc1)c1ccc(OCCNC)cc1)c1ccccc1 [Endoxifen HCl]
active: 10000 nM 57%
inactive: 1 nM -1.34% | 8.33 nM 7.36% | 100 nM 10.6% | 833.33 nM -0.77%

CCOC(=O)Nc1ccc2c(c1)N(C(=O)CN(C)C)c1ccccc1CC2 [tiracizine]
inactive: 1 nM 3.29% | 8.33 nM -0.87% | 100 nM -0.27% | 833.33 nM 1.89% | 10000 nM 0.68%

O=C(CCCCCCNC(=O)c1cnc(N(c2ccccc2)c2ccccc2)nc1)NO
inactive: 1 nM -0.34% | 8.33 nM -1.04% | 100 nM 2.13% | 833.33 nM -4.05% | 10000 nM -10.5%

Cc1ccc2c(c1)c1c3n2CCNC3CCC1 (stereo not given) [pirlindole]
inactive: 1 nM -1.68% | 8.33 nM -2.42% | 100 nM -1.65% | 833.33 nM 0.99% | 10000 nM -3.66%

Cc1c(Cn2c(C)nc3c(C(=O)O)cc(N4CCOCC4)cc32)cccc1C(F)(F)F
inactive: 1 nM 1.56% | 8.33 nM 4.39% | 100 nM 3.91% | 833.33 nM -2.09% | 10000 nM -2.66%

CC(C)(C)OC(=O)c1ncn2c1[C@@H]1CCCN1C(=O)c1c(Br)cccc1-2 [bretazenil]
inactive: 1 nM -1.38% | 8.33 nM -4.36% | 100 nM -1.99% | 833.33 nM -3.96% | 10000 nM -1.07%

Cc1nc2c(O)cccc2c(=O)[nH]1
inactive: 1 nM 2.07% | 8.33 nM 2.96% | 100 nM -2.15% | 833.33 nM 3.67% | 10000 nM 4.88%

Cc1cccc(-c2[nH]c(C(C)(C)C)nc2-c2ccc3c(c2)OCO3)n1
inactive: 1 nM -0.26% | 8.33 nM -0.29% | 100 nM -0.87% | 833.33 nM -5.24% | 10000 nM -2.91%

Cc1ccc(/C=C2\CNC/C(=C\c3ccc(C)cc3)C2=O)cc1
inactive: 1 nM -3.15% | 8.33 nM -1.97% | 100 nM -0.54% | 833.33 nM -0.34% | 10000 nM 0.13%

Nc1ncnc2c1ncn2C1CCCO1 (stereo not given)
inactive: 1 nM 2.17% | 8.33 nM 3.9% | 100 nM -1% | 833.33 nM 2.95% | 10000 nM -0.8%

N#Cc1ccc(C(c2ccc(C#N)cc2)n2cncn2)cc1 [letrozole]
inactive: 1 nM -1.89% | 8.33 nM 4.26% | 100 nM 0.11% | 833.33 nM -2.14% | 10000 nM -1.61%

CCC[C@H](Nc1nc(-c2ccc(NC(=O)NCC)c(OC)c2)ncc1C)c1cccnc1
inactive: 1 nM 0.07% | 8.33 nM -1.4% | 100 nM -1.33% | 833.33 nM -0.69% | 10000 nM -2.7%

C[C@@H]1C[C@H]2[C@@H]3C[C@H](F)C4=CC(=O)C=C[C@]4(C)[C@@]3(F)[C@@H](O)C[C@]2(C)[C@@]1(O)C(=O)COC(=O)C(C)(C)C [flumethasone-pivalate]
inactive: 1 nM -0.06% | 8.33 nM -2.13% | 100 nM -1.68% | 833.33 nM -1.81% | 10000 nM 6.04%

COc1cccc(C2(O)CCCCC2CN(C)C)c1 (stereo not given)
inactive: 1 nM 3.29% | 8.33 nM 6.35% | 100 nM 2.41% | 833.33 nM -2.01% | 10000 nM -5.31%

C[C@H]1CCc2c(cc(Br)c(F)c2Br)N1C=O
inactive: 1 nM -0.42% | 8.33 nM -1.13% | 100 nM -1.55% | 833.33 nM -0.53% | 10000 nM -1.25%

Cc1cccc(C(=O)O)c1O [hydroxytoluic-acid]
inactive: 1 nM -9.06% | 8.33 nM -7.41% | 100 nM -5.24% | 833.33 nM -2.47% | 10000 nM -10.5%

COc1ccc2[nH]c([S@@+]([O-])Cc3ncc(C)c(OC)c3C)nc2c1 [esomeprazole]
inactive: 1 nM -1.94% | 8.33 nM -1.72% | 100 nM -0.5% | 833.33 nM -0.9% | 10000 nM 0.21%

COc1c2occc2c(OC)c2c(=O)cc(C)oc12 [khellin]
inactive: 1 nM 3.97% | 8.33 nM -0.75% | 100 nM -0.95% | 833.33 nM -3.54% | 10000 nM -0.89%

O=C(C1CC1)N1CC[C@@H](Cc2n[nH]c(=O)n2-c2ccc(-c3ccc4occc4c3)cc2)C1
inactive: 1 nM -1.12% | 8.33 nM -1.14% | 100 nM -1.43% | 833.33 nM -0.64% | 10000 nM -4.48%

COc1ccc(C2(O)CCC(N3CC[C@@H](NC(=O)CNC(=O)c4cccc(C(F)(F)F)c4)C3)CC2)cn1 (stereo not given in full)
inactive: 1 nM -0.385% | 8.33 nM 0.89% | 100 nM -1.07% | 833.33 nM -1.1% | 10000 nM -0.44%

OC[C@H]1O[C@@H](n2cnc3c(NC4CCCC4)ncnc32)[C@H](O)[C@@H]1O [N6-cyclopentyladenosine]
inactive: 1 nM 0.37% | 8.33 nM 0.93% | 100 nM 1.63% | 833.33 nM 4.59% | 10000 nM 1.5%

Cc1c(C(=O)NN2CCCCC2)nn(-c2ccc(Cl)cc2Cl)c1-c1ccc(I)cc1
inactive: 1 nM 0.54% | 8.33 nM -3.71% | 100 nM 3.18% | 833.33 nM 1.67% | 10000 nM 2.28%

O=C(O)[C@@H]1C[C@@H](O)CN1 [L-hydroxyproline]
inactive: 1 nM -3.79% | 8.33 nM -1.12% | 100 nM -0.27% | 833.33 nM -1.36% | 10000 nM -3.93%
